From publication PMC7862700, “An all-to-all approach to the identification of sequence-specific readers for epigenetic DNA modifications on cytosine”

Legend:
Assay in all cases: DAPPL (digital affinity profiling via proximity ligation, sequencing); 10 mM Tris-HCl pH 7.5, 50 mM NaCl, 1 mM DTT, 4% glycerol, room temperature, 30 min; GST-TFs on glutathione beads, 16-mer random dsDNA library, 0.1% formaldehyde crosslink after washing; high values mean tight binding
Conditions in all cases: protein: recombinant; tags: N-terminal GST; dsDNA, one strand shown
FLI1 = target: T1, FLI1 (Homo sapiens, UniProt Q01543 1-452)
T1 sequence: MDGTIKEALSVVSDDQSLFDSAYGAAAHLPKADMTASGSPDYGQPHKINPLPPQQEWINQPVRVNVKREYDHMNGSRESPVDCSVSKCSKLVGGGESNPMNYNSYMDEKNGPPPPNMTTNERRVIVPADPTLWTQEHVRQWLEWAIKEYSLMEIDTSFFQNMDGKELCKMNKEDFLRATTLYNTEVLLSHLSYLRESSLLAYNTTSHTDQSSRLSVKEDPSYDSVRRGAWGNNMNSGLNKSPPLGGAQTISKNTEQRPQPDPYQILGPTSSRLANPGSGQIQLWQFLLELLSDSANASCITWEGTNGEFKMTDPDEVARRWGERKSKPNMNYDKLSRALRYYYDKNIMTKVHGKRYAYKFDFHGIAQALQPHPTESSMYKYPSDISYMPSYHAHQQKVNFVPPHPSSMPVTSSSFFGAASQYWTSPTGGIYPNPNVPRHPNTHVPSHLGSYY
In short: (§1)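 Pools were built from human transcription factors expressed in yeast as GST fusions, captured on glutathione beads and DNA-barcoded, along with a tag-only sample. Incubation with 200 nmole of a 16-mer random double-stranded DNA library lasted 30 min at room temperature in Tris/NaCl/DTT/glycerol buffer, and was followed by washing, 0.1% formaldehyde crosslinking, proximity ligation, PCR amplification and Illumina NextSeq500 sequencing. Binding signal is the quotient of each hexamer's read frequency for a factor and its frequency for the tag-only sample.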

ELK1 = target: T2, ELK1 (Homo sapiens, UniProt P19419 1-428)
T2 sequence: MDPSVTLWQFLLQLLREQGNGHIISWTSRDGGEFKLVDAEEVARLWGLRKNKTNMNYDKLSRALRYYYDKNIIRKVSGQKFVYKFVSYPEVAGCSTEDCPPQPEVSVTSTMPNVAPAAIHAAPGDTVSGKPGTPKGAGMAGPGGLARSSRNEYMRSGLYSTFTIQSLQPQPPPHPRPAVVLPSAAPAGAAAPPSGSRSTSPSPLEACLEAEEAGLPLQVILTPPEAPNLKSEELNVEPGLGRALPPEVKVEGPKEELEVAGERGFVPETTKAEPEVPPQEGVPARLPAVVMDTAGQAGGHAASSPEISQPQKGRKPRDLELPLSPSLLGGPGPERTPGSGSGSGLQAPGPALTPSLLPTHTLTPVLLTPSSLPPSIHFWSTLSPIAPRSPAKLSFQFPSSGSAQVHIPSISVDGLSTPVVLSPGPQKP
In short: as §1

GABPA = target: T3, GABPA (Homo sapiens, UniProt Q06546 1-454)
T3 sequence: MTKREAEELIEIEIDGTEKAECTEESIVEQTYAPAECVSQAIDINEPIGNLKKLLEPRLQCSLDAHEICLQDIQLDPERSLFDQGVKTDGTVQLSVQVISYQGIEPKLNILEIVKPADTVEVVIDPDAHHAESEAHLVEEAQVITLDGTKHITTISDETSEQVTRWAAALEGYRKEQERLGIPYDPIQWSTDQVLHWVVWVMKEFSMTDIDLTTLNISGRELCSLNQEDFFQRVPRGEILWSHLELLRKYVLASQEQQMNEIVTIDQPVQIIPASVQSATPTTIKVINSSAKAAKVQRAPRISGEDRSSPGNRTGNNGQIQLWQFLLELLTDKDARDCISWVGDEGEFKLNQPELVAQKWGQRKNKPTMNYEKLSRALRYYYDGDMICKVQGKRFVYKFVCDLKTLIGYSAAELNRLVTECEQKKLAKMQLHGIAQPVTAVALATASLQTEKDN
In short: as §1

ERG = target: T4, ERG (Homo sapiens, UniProt P11308 1-479)
T4 sequence: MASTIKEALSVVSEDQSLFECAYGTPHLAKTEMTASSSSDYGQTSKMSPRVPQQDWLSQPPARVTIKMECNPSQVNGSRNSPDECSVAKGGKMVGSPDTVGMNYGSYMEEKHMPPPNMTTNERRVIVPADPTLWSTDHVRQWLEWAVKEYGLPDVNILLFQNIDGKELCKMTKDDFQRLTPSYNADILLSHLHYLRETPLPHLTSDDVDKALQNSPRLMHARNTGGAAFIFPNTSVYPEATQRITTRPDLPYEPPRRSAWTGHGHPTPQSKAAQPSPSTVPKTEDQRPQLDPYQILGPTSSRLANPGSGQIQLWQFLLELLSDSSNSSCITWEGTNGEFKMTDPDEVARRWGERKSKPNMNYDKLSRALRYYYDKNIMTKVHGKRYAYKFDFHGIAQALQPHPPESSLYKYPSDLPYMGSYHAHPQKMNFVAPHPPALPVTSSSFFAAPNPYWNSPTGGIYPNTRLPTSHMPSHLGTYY
In short: as §1

ELF1 = ELF1 (Homo sapiens, UniProt P32519 1-619)
In short: as §1

EHF = target: T5, EHF (Homo sapiens, UniProt Q9NZC4 1-300)
T5 sequence: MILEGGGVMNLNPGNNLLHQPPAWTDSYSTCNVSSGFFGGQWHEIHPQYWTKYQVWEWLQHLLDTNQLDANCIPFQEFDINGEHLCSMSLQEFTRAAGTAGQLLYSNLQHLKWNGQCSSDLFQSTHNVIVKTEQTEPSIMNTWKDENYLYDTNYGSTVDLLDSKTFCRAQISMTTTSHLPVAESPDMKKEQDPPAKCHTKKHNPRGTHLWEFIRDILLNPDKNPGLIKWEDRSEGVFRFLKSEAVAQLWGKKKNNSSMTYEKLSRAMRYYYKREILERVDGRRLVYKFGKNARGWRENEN
In short: as §1

SPI1 = SPI1 (Homo sapiens, UniProt P17947 1-270)
In short: as §1

SPIB = SPIB (Homo sapiens, UniProt Q01892 1-262)
In short: as §1

ELK3 = target: T6, ELK3 (Homo sapiens, UniProt P41970 1-407)
T6 sequence: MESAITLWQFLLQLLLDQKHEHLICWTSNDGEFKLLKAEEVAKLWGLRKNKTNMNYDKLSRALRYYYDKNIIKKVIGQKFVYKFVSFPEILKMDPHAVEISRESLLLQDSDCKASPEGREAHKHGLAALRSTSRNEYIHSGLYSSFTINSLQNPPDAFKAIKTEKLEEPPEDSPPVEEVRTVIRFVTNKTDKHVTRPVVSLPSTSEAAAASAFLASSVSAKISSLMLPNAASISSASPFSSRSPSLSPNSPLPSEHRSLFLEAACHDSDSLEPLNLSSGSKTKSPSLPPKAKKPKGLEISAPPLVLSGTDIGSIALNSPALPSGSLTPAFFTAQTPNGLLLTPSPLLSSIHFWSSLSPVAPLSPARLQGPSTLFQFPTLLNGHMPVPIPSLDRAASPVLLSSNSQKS
In short: as §1

FEV = target: T7, FEV (Homo sapiens, UniProt Q99581 1-238)
T7 sequence: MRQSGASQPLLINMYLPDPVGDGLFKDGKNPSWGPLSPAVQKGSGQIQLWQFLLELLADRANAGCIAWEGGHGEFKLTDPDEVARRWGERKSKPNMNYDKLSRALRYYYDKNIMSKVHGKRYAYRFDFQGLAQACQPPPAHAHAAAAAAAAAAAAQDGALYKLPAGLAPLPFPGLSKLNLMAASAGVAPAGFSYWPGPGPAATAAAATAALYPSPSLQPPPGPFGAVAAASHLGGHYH
In short: as §1

ETV5 = ETV5 (Homo sapiens, UniProt P41161 1-510)
In short: as §1

SPIC = target: T8, SPIC (Homo sapiens, UniProt Q8N5J4 1-248)
T8 sequence: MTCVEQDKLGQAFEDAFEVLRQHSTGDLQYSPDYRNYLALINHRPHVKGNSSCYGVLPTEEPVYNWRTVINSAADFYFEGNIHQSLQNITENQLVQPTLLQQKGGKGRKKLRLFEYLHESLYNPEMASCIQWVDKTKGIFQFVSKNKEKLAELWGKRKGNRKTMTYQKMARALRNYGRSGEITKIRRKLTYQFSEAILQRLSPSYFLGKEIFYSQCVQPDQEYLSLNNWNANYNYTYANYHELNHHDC
In short: as §1

ELF4 = ELF4 (Homo sapiens, UniProt Q99607 1-663)
In short: as §1

ELK4 = target: T9, ELK4 (Homo sapiens, UniProt P28324-2 1-405)
T9 sequence: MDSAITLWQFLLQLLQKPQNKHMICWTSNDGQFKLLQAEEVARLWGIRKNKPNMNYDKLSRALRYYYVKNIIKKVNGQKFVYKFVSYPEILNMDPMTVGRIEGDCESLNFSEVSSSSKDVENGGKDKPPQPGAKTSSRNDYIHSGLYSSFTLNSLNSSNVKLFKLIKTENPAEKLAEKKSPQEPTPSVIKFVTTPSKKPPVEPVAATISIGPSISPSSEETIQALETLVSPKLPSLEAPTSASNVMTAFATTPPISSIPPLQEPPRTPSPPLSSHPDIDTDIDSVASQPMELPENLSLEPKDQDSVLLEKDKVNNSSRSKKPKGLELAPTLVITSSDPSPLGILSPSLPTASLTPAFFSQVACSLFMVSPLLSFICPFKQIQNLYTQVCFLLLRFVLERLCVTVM
In short: as §1

ETV2 = target: T10, ETV2 (Homo sapiens, UniProt O00321 1-342)
T10 sequence: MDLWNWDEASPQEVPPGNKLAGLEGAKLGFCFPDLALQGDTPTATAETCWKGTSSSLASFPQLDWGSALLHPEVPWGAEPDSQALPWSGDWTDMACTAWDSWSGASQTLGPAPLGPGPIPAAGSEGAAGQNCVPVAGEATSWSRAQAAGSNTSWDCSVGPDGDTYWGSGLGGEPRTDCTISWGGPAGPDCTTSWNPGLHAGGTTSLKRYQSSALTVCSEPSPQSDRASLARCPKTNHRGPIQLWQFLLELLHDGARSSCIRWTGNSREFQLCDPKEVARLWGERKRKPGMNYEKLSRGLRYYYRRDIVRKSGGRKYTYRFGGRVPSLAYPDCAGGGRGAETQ
In short: as §1

ELF3 = target: T11, ELF3 (Homo sapiens, UniProt P78545 1-371)
T11 sequence: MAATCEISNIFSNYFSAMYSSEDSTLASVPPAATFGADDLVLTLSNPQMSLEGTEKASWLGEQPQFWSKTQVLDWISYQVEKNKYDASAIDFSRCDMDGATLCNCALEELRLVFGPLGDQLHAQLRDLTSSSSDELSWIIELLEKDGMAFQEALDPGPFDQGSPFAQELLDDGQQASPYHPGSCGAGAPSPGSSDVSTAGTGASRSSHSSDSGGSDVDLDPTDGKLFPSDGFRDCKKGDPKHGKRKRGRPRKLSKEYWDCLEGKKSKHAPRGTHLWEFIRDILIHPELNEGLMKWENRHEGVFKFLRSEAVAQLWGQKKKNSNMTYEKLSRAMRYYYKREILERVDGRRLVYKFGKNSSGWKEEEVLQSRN
In short: as §1

ETV1 = ETV1 (Homo sapiens, UniProt P50549 1-477)
In short: as §1

ETV1, sequence (P50549 whole entry): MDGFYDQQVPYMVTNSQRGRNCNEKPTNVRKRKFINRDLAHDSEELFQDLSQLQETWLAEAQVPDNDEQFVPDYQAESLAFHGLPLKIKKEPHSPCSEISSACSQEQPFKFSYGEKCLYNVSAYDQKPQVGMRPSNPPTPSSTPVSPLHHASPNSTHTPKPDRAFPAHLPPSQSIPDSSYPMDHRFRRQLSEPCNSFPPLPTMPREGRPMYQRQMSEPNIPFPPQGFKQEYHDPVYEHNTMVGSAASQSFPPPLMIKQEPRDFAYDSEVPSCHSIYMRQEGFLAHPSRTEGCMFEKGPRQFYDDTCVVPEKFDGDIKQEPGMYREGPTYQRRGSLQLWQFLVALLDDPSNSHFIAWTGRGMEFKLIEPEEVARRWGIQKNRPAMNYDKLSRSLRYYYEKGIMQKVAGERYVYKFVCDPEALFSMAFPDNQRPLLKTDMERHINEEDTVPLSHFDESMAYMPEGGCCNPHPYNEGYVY
ELF4, sequence (Q99607 whole entry): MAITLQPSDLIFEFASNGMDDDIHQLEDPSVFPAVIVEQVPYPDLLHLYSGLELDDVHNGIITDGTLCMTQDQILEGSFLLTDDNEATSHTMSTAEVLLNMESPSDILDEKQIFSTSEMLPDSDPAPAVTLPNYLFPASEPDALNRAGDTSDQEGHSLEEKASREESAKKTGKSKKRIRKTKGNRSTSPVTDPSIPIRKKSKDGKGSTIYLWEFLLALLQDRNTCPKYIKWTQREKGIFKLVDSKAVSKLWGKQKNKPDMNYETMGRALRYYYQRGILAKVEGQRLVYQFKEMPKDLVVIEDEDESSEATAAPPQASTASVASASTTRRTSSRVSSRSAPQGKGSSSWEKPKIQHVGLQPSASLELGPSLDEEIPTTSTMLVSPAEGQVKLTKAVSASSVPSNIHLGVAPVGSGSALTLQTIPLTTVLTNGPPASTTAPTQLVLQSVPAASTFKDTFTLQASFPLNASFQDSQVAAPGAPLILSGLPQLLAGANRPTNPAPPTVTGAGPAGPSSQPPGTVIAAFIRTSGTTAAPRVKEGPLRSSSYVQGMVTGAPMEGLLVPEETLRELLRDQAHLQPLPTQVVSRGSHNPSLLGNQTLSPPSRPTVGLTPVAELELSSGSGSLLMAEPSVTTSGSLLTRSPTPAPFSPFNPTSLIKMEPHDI
ELF1, sequence (P32519 whole entry): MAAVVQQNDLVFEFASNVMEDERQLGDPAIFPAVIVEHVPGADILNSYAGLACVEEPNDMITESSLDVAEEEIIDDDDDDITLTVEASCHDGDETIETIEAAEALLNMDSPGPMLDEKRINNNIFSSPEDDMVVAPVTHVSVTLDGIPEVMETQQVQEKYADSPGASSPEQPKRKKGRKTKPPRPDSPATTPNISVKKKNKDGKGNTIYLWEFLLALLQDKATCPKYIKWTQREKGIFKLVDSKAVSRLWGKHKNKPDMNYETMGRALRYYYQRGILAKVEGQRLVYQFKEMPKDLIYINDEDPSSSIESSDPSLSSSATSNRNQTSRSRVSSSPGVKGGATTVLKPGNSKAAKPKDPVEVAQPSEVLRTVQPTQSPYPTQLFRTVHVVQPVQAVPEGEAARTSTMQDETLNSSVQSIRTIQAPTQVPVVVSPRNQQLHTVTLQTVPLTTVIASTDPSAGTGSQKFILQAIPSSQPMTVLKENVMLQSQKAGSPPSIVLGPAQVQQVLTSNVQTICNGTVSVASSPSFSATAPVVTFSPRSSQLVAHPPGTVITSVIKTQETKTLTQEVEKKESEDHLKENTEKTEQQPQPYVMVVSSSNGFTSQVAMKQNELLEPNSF
SPIB, sequence (Q01892 whole entry): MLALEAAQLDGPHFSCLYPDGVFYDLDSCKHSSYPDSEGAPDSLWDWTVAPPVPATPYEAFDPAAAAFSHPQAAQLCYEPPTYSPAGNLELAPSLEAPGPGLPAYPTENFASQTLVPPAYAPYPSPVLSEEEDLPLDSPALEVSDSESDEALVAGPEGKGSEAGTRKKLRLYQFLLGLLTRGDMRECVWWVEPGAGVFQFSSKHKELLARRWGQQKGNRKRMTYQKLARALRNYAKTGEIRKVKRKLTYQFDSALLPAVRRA
ETV5, sequence (P41161 whole entry): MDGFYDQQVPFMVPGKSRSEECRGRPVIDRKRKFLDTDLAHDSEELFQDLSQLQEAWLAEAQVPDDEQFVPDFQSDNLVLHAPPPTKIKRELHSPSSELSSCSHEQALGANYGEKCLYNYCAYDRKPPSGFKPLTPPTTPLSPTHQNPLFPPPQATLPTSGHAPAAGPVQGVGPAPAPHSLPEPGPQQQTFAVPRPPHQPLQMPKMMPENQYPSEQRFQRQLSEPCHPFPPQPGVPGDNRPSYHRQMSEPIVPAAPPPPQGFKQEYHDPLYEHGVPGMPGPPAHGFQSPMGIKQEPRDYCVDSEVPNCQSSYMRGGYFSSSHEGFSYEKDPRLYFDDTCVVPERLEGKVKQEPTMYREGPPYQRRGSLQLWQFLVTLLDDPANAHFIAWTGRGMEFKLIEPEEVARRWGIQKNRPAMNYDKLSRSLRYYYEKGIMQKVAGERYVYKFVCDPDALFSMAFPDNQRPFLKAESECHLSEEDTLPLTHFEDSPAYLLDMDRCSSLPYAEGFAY

Sequence	binding signal (FLI1)	binding signal (ELK1)	binding signal (GABPA)	binding signal (ERG)	binding signal (ELF1)	binding signal (EHF)	binding signal (SPI1)	binding signal (SPIB)	binding signal (ELK3)	binding signal (FEV)	binding signal (ETV5)	binding signal (SPIC)	binding signal (ELF4)	binding signal (ELK4)	binding signal (ETV2)	binding signal (ELF3)	binding signal (ETV1)
ACAGGA	1.15 fold enrichment (6-mer frequency, TF over GST control)	1.08 fold enrichment (6-mer frequency, TF over GST control)	1.13 fold enrichment (6-mer frequency, TF over GST control)	1.22 fold enrichment (6-mer frequency, TF over GST control)	1.04 fold enrichment (6-mer frequency, TF over GST control)	1.12 fold enrichment (6-mer frequency, TF over GST control)	1.34 fold enrichment (6-mer frequency, TF over GST control)	1.22 fold enrichment (6-mer frequency, TF over GST control)	1.04 fold enrichment (6-mer frequency, TF over GST control)	1.18 fold enrichment (6-mer frequency, TF over GST control)	1.19 fold enrichment (6-mer frequency, TF over GST control)	1.07 fold enrichment (6-mer frequency, TF over GST control)	1.04 fold enrichment (6-mer frequency, TF over GST control)	1.04 fold enrichment (6-mer frequency, TF over GST control)	1.06 fold enrichment (6-mer frequency, TF over GST control)	1.15 fold enrichment (6-mer frequency, TF over GST control)	1.16 fold enrichment (6-mer frequency, TF over GST control)
TGCACA	1.18 fold enrichment (6-mer frequency, TF over GST control)	1.18 fold enrichment (6-mer frequency, TF over GST control)	1.03 fold enrichment (6-mer frequency, TF over GST control)	1.09 fold enrichment (6-mer frequency, TF over GST control)	1.1 fold enrichment (6-mer frequency, TF over GST control)	1.02 fold enrichment (6-mer frequency, TF over GST control)	1.05 fold enrichment (6-mer frequency, TF over GST control)	1.13 fold enrichment (6-mer frequency, TF over GST control)	1.2 fold enrichment (6-mer frequency, TF over GST control)	1.14 fold enrichment (6-mer frequency, TF over GST control)	1.13 fold enrichment (6-mer frequency, TF over GST control)	1.15 fold enrichment (6-mer frequency, TF over GST control)	1.12 fold enrichment (6-mer frequency, TF over GST control)	1.11 fold enrichment (6-mer frequency, TF over GST control)	1.15 fold enrichment (6-mer frequency, TF over GST control)	1.26 fold enrichment (6-mer frequency, TF over GST control)	1.09 fold enrichment (6-mer frequency, TF over GST control)
ACAACC	1.25 fold enrichment (6-mer frequency, TF over GST control)	1.28 fold enrichment (6-mer frequency, TF over GST control)	1.21 fold enrichment (6-mer frequency, TF over GST control)	1.22 fold enrichment (6-mer frequency, TF over GST control)	1.16 fold enrichment (6-mer frequency, TF over GST control)	1.29 fold enrichment (6-mer frequency, TF over GST control)	1.2 fold enrichment (6-mer frequency, TF over GST control)	1.28 fold enrichment (6-mer frequency, TF over GST control)	1.28 fold enrichment (6-mer frequency, TF over GST control)	1.34 fold enrichment (6-mer frequency, TF over GST control)	1.27 fold enrichment (6-mer frequency, TF over GST control)	1.19 fold enrichment (6-mer frequency, TF over GST control)	1.19 fold enrichment (6-mer frequency, TF over GST control)	1.19 fold enrichment (6-mer frequency, TF over GST control)	1.26 fold enrichment (6-mer frequency, TF over GST control)	1.26 fold enrichment (6-mer frequency, TF over GST control)	1.23 fold enrichment (6-mer frequency, TF over GST control)
